Results published in PubChem BioAssay AID1159580 (chemical genetic matrix, 2015).
About 2,000 (36%) of roughly 5,500 compounds were called active. Inconclusive results (about 18%) are left out. Rule as the data show it: active = normalized growth mostly below about 0.91 (no sharp cut-off); inconclusive = no clear call, values can overlap the other calls; inactive = mostly above about 0.92. This is one part of the list.

Experiment: chemical genetic growth profiling, strain panel (AID 1159580);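 also: tested at 20 µM; growth read once vehicle control cultures reached saturation at 30 °C; 1 = growth at the plate median or of vehicle wells; lower values mean less growth of the strain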
Details: growth OD

Measured: normalized growth

CCC(N)C(O)c1ccc(O)c(O)c1 (configuration not stated)
inactive: S. cerevisiae deletion strains, locus YJR075W, strain HOC1, active compounds read low 1.01 | S. cerevisiae deletion strains, locus YKL009W, strain mrt4, active compounds read low 0.996 | S. cerevisiae deletion strains, locus YKL068W, active compounds read low 0.993 | S. cerevisiae deletion strains, locus YKL085W, strain MDH1 (second series), active compounds read low 0.985 | S. cerevisiae deletion strains, locus YKL085W, strain MDH1, active compounds read low 0.985 | S. cerevisiae deletion strains, locus YKL160W, strain elf1, active compounds read low 0.999 | S. cerevisiae deletion strains, locus YKL190W, strain CNB1, active compounds read low 1.01 | S. cerevisiae deletion strains, locus YKR001C, strain vps1, active compounds read low 0.99 | S. cerevisiae deletion strains, locus YKR026C, strain gcn3, active compounds read low 0.973 | S. cerevisiae deletion strains, locus YKR091W, strain srl3, active compounds read low 0.993 | S. cerevisiae deletion strains, locus YLL001W, strain dnm1, active compounds read low 1 | S. cerevisiae deletion strains, locus YLL026W, active compounds read low 0.984 | S. cerevisiae deletion strains, locus YLL041C, strain sdh2, active compounds read low 1 | S. cerevisiae deletion strains, locus YLR027C, strain aat2, active compounds read low 0.988 | S. cerevisiae deletion strains, locus YLR039C, strain RIC1, active compounds read low 1.06 | S. cerevisiae deletion strains, locus YLR058C, strain SHM2, active compounds read low 1.02 | S. cerevisiae deletion strains, locus YLR102C, strain apc9, active compounds read low 0.983 | S. cerevisiae deletion strains, locus YLR113W, strain HOG1, active compounds read low 0.998 | S. cerevisiae deletion strains, locus YLR221C, strain rsa3, active compounds read low 1 | S. cerevisiae deletion strains, locus YLR258W, strain gsy2, active compounds read low 0.993 | S. cerevisiae deletion strains, locus YLR262C, strain YPT6 (second series), active compounds read low 0.996 | S. cerevisiae deletion strains, locus YLR262C, strain YPT6, active compounds read low 1.05 | S. cerevisiae deletion strains, locus YLR268W, strain sec22, active compounds read low 0.928 | S. cerevisiae deletion strains, locus YLR320W, strain mms22, active compounds read low 0.99 | S. cerevisiae deletion strains, locus YLR330W, strain CHS5, active compounds read low 1.01 | S. cerevisiae deletion strains, locus YLR342W, strain FKS1 (second series), active compounds read low 0.989 | S. cerevisiae deletion strains, locus YLR342W, strain FKS1, active compounds read low 0.995 | S. cerevisiae deletion strains, locus YLR357W, strain rsc2, active compounds read low 0.979 | S. cerevisiae deletion strains, locus YLR370C, strain arc18, active compounds read low 0.989 | S. cerevisiae deletion strains, locus YLR371W, strain rom2, active compounds read low 0.977 | S. cerevisiae deletion strains, locus YLR384C, strain iki3, active compounds read low 0.997 | S. cerevisiae deletion strains, locus YLR418C, strain cdc73, active compounds read low 1.01 | S. cerevisiae deletion strains, locus YML016C, strain PPZ1, active compounds read low 1.01 | S. cerevisiae deletion strains, locus YML032C, strain rad52, active compounds read low 0.972 | S. cerevisiae deletion strains, locus YML120C, strain ndi1, active compounds read low 1.01 | S. cerevisiae deletion strains, locus YML124C, strain tub3, active compounds read low 0.991 | S. cerevisiae deletion strains, locus YMR058W, strain fet3, active compounds read low 0.987 | S. cerevisiae deletion strains, locus YMR078C, strain ctf18, active compounds read low 0.977 | S. cerevisiae deletion strains, locus YMR125W, strain sto1, active compounds read low 0.964 | S. cerevisiae deletion strains, locus YMR129W, active compounds read low 1 | S. cerevisiae deletion strains, locus YMR205C, strain PFK2, active compounds read low 0.97 | S. cerevisiae deletion strains, locus YMR223W, strain ubp8, active compounds read low 1.02 | S. cerevisiae deletion strains, locus YMR231W, strain pep5, active compounds read low 0.996 | S. cerevisiae deletion strains, locus YMR263W, strain SAP30, active compounds read low 1.01 | S. cerevisiae deletion strains, locus YMR307W, strain GAS1, active compounds read low 1.01 | S. cerevisiae deletion strains, locus YNL067W, strain RPL9B, active compounds read low 0.993 | S. cerevisiae deletion strains, locus YNL071W, strain lat1, active compounds read low 0.991 | S. cerevisiae deletion strains, locus YNL128W, strain TEP1, active compounds read low 1.02 | S. cerevisiae deletion strains, locus YNL153C, strain GIM3, active compounds read low 0.985 | S. cerevisiae deletion strains, locus YNL183C, strain NPR1, active compounds read low 0.968 | S. cerevisiae deletion strains, locus YNL209W, strain ssb2, active compounds read low 1 | S. cerevisiae deletion strains, locus YNL233W, strain BNI4, active compounds read low 0.992 | S. cerevisiae deletion strains, locus YNL248C, strain rpa49, active compounds read low 1.01 | S. cerevisiae deletion strains, locus YNL250W, strain rad50, active compounds read low 0.988 | S. cerevisiae deletion strains, locus YNL271C, strain bni1, active compounds read low 0.99 | S. cerevisiae deletion strains, locus YNL298W, strain CLA4, active compounds read low 0.993 | S. cerevisiae deletion strains, locus YNL307C, strain MCK1, active compounds read low 1 | S. cerevisiae deletion strains, locus YNL322C, strain KRE1 (second series), active compounds read low 0.985 | S. cerevisiae deletion strains, locus YNL322C, strain KRE1, active compounds read low 1.01 | S. cerevisiae deletion strains, locus YNR049C, strain mso1, active compounds read low 0.995 | S. cerevisiae deletion strains, locus YNR052C, strain pop2, active compounds read low 0.997 | S. cerevisiae deletion strains, locus YOL006C, strain TOP1, active compounds read low 1.05 | S. cerevisiae deletion strains, locus YOL012C, strain htz1 0.91 | S. cerevisiae deletion strains, locus YOL147C, strain pex11, active compounds read low 0.991 | S. cerevisiae deletion strains, locus YOR001W, strain rrp6, active compounds read low 1 | S. cerevisiae deletion strains, locus YOR061W, strain CKA2, active compounds read low 1.02 | S. cerevisiae deletion strains, locus YOR069W, strain VPS5, active compounds read low 1.01 | S. cerevisiae deletion strains, locus YOR070C, strain gyp1, active compounds read low 0.991 | S. cerevisiae deletion strains, locus YOR080W, strain dia2, active compounds read low 0.986 | S. cerevisiae deletion strains, locus YOR083W, strain WHI5, active compounds read low 1.01 | S. cerevisiae deletion strains, locus YOR106W, strain vam3, active compounds read low 0.997 | S. cerevisiae deletion strains, locus YOR136W, strain idh2, active compounds read low 0.989 | S. cerevisiae deletion strains, locus YOR144C, strain elg1, active compounds read low 0.986 | S. cerevisiae deletion strains, locus YOR184W, strain ser1, active compounds read low 1 | S. cerevisiae deletion strains, locus YOR231W, strain MKK1, active compounds read low 1.02 | S. cerevisiae deletion strains, locus YOR265W, strain rbl2, active compounds read low 0.99 | S. cerevisiae deletion strains, locus YOR270C, strain vph1, active compounds read low 1.02 | S. cerevisiae deletion strains, locus YOR290C, strain snf2, active compounds read low 0.987 | S. cerevisiae deletion strains, locus YOR316C, strain cot1, active compounds read low 0.989 | S. cerevisiae deletion strains, locus YPL051W, strain arl3, active compounds read low 0.983 | S. cerevisiae deletion strains, locus YPL055C, strain LGE1, active compounds read low 1.03 | S. cerevisiae deletion strains, locus YPL078C, strain atp4, active compounds read low 0.996 | S. cerevisiae deletion strains, locus YPL106C, strain sse1, active compounds read low 0.94 | S. cerevisiae deletion strains, locus YPL240C, strain hsp82, active compounds read low 1.01 | S. cerevisiae deletion strains, locus YPL241C, strain CIN2, active compounds read low 1.01 | S. cerevisiae deletion strains, locus YPL256C, strain CLN2, active compounds read low 1.01 | S. cerevisiae deletion strains, locus YPR119W, strain clb2, active compounds read low 0.981 | S. cerevisiae deletion strains, locus YPR141C, strain kar3, active compounds read low 0.984 | S. cerevisiae deletion strains, locus YPR163C, strain tif3, active compounds read low 0.996 | S. cerevisiae deletion strains, locus YPR167C, strain met16, active compounds read low 0.99 | S. cerevisiae deletion strains, strain wtn01, active compounds read low 0.979 | S. cerevisiae strains, strain wild type, active compounds read low 1.02
